The panel holds about 83,000 compounds, 20% with a hit somewhere; the sample as a whole holds those more often.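 Values shown are percent growth following 48 h exposure of cells in 96-well plates to a single concentration of compound; below 10 was considered active.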 Values without a mark were called inactive. Calls of active or inactive are those of the source.
The molecules below were run on HL-60(TB) leukemia (assay: NCI-60 one-dose screen, 48 h (100 = growth as untreated, 0 = no growth, -100 = all killed)). Settings: 10 µM unless noted.

`Cc1ccc(C2CC(c3cccc(Nc4ccncc4)c3)=NN2c2ccc(Cl)cc2)cc1` (stereo not given) was tested. Which growth did it give?
Its growth is -55.6% (active).

How did the growth turn out when `O=C(CSSCC(=O)c1ccc(Cl)cc1)c1ccc(Cl)cc1` was run?
The growth was 44.7%.

For `CCCCCCCCCC[N+](C)(C)C`, which growth is on record?
The growth was -6.93% (active).

For `CC(=O)c1c(C)[nH]c(-c2nc3ccc(N4CCN(C)CC4)cc3[nH]2)c1-c1ccc(N(C)C)cc1`, which growth is on record?
The growth was -17.3% (active).

For `CCN(CC)CCCCCNc1cc(OC(=O)c2ccc(Cl)cc2)cc2cccnc12`, which growth is on record?
Its growth is 6.96% (active).

How did the growth turn out when `CC/C=C\C[C@H](O)C/C=C1/C(=O)C=C[C@@H]1C/C=C\CCCC(=O)OC` was run?
Its growth is -12.3% (active).

`c1ccc(CCCCc2ccc3ccccc3n2)cc1` was tested. Which growth did it give?
Its growth is 102%.

Which growth does the source give for `C/C(=C\c1cc(Cl)ccc1OCC(=O)O)[N+](=O)[O-]` here?
The growth was 52.5%.

Which growth does the source give for `CC[C@]12C=CCN3CC[C@@]4(c5ccc(OC)cc5N(C)[C@H]4[C@@](O)(C(=O)OC)[C@@H]1OC(=O)CCC(=O)O[C@H]1CC[C@H]4[C@@H]5CCC6=CC(=O)CC[C@@H]6[C@H]5CC[C@]14C)[C@@H]32` here?
The growth was -37.9% [100 µM] (active).

With `COc1ccc(NC(=O)c2ccc(C(=O)Nc3ccc(OC)cc3OC)cc2)c(OC)c1` as the molecule, how does the growth read?
Its growth is 88.5%.

Which growth does the source give for `CN1CCCCC1CCN1c2ccccc2Sc2ccc(Cl)cc21` (stereo not given) here?
The growth was 42.1%.

For `Cc1nc2ccc(Cl)cc2n1C`, which growth is on record?
The growth was 101%.

How did the growth turn out when `COc1cc2c(/C=C3/C(=O)Nc4ccc(O)cc43)c(Cl)n(Cc3cc(OC)c(OC)c(OC)c3)c2cc1C` was run?
The growth was -33.7% (active).

Which growth does the source give for `O=C(NC1CCNCC1)c1[nH]ncc1NC(=O)c1c(Cl)cccc1Cl` here?
The growth was -31.8% (active).

With `O=C(Nc1ccc(-n2cc(-c3ccncc3)c(-c3ccc(O)c(Cl)c3)n2)cc1)c1ccc(Cl)c(C(F)(F)F)c1` as the molecule, how does the growth read?
Its growth is 10.9%.

`COc1ccc(-n2c(=O)n(-c3ccc(-c4nc5ccc(F)cc5s4)cc3)c(=O)c3cccnc32)cc1` was tested. Which growth did it give?
Its growth is 102%.

`C#CCN(CCCOc1ccc(Cl)cc1Cl)CCCSC(=O)CCCCCN1/C(=C\C=C2/CCCC(/C=C/C3=[N+](CCCCCC(=O)[O-])c4ccccc4C3(C)C)=C2Cl)C(C)(C)c2ccccc21` was tested. Which growth did it give?
Its growth is -44.2% (active).

How did the growth turn out when `C[C@@H](Oc1cc(-n2cnc3ccc(CN4CCN(C)CC4)cc32)sc1C(N)=O)c1ccccc1C(F)(F)F` was run?
The growth was -19.4% (active).

`O=C(O)c1cn(C2CC2)c2cc(N3CCN(Cc4nc5c(cnn5-c5ccc([N+](=O)[O-])cc5)c(=O)[nH]4)CC3)c(F)cc2c1=O` was tested. Which growth did it give?
The growth was 92.8%.

`CCCCN(CCCC)CCC(C)(O)c1cc2ccccc2c2ccccc12` (stereo not given) was tested. Which growth did it give?
Its growth is 83.7%.

For `CCNC(=O)C1CCCN1C(=O)C(CCCN=C(N)N)NC(=O)C(CC(C)C)NC(=O)C(CC(C)C)NC(=O)C(Cc1ccc(O)cc1)NC(=O)C(CO)NC(=O)C(Cc1c[nH]c2ccccc12)NC(=O)C(Cc1cnc[nH]1)NC(=O)C1CCC(=O)N1` (stereo not given), which growth is on record?
Its growth is 113%.

How did the growth turn out when `COc1cc(C2Nc3ccccc3S2)cc(CN2CCOCC2)c1O` (stereo not given) was run?
The growth was 80.6%.

For `Cc1ccc2[nH]c(=O)c3c(c2c1)OC(N)=C(C#N)C31c2cc(Br)ccc2-c2ccc(Br)cc21`, which growth is on record?
The growth was 85.7%.

Which growth does the source give for `COc1ccc(-c2cc(/C=C/C(=O)c3cc(OC)c(OC)c(OC)c3)[nH]n2)cc1OC` here?
Its growth is -22.9% (active).

For `Brc1ccc(-c2nn(-c3ccccc3)cc2-c2nn[nH]n2)s1`, which growth is on record?
The growth was 103%.

`CC(C)N(CCOC(=O)Nc1ccccc1Cl)C(C)C` was tested. Which growth did it give?
Its growth is 103%.

For `CNC(=O)c1cc(Oc2ccc3nc(NC(=O)Nc4ccc(F)cc4F)sc3c2)ccn1`, which growth is on record?
The growth was 98.3%.

`C#CCOC(=O)/C=C/c1cn(-c2ccccc2)nc1-c1ccc(OC)cc1` was tested. Which growth did it give?
The growth was 110%.

For `Cc1ccccc1NC(=O)Cn1cc(CN2CCN(c3ccnc4cc(Cl)ccc34)CC2)nn1`, which growth is on record?
The growth was 22.2%.

`Cc1c2c(cc[n+]1Cc1ccccc1)c1ccc(OCc3ccccc3)cc1n2Cc1ccccc1` was tested. Which growth did it give?
The growth was -54.1% (active).

Which growth does the source give for `CC(C)(C)c1[nH]nc2c1C(c1cc3ccccc3[nH]c1=O)Nc1cc(C(=O)Nc3ccc(Cl)cc3)ccc1N2` (stereo not given) here?
The growth was 55.9%.

Which growth does the source give for `O=c1[nH][n+](-c2ccc(Cl)cc2)no1` here?
The growth was 24.9%.

Which growth does the source give for `N=C(N)c1ccc(-c2ccc(-c3ccc(F)cc3)s2)cc1` here?
The growth was -56.1% (active).

With `Cc1cc(N2CCCC2)nc(N(CCCNc2ccnc3cc(Cl)ccc23)Cc2ccccn2)n1` as the molecule, how does the growth read?
The growth was 23.4%.

`C=CCN(CC=C)C(=O)[C@H](CC)[C@@H]1CC[C@@H](C)[C@@H]([C@H](C)[C@@H](O)[C@@H](C)C(=O)[C@H](CC)C2O[C@]3(C=CC(=O)[C@]4(CC[C@@](C)([C@H]5CC[C@](O)(CC)[C@H](C)O5)O4)O3)[C@H](C)C[C@@H]2C)O1` (stereo not given in full) was tested. Which growth did it give?
Its growth is -25.2% (active).

— PubChem BioAssay (NCI)
